Test results reported in PubChem BioAssay (Tox21).
Inconclusive results are not listed. Unmarked numbers belong to inactive results. Unless noted, calls follow the shape of the full dose curve.

Test system: not listed separately
Test: qHTS assay to identify small molecule agonists of the estrogen related receptor signaling pathway with the pleiotropic PPARgamma coactivator (PGC) from Tox21 10K library (AID 1224842; active = well fitted activation curve with a large enough effect in the repeat runs; also: nearly all actives have a fitted effect of over 15% in size)
Details: PGC/ERR reporter cell line, luciferase ONE-Glo, 18 h; series mostly up to 92.4 µM; activation: at the top concentration
Method in brief: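 Luminescence from One-Glo (30 min, room temperature) measured after PGC/ERR cells had 18 h at 37 C with pinned compound (23 nL in DMSO). Cells had been seeded at 2,000 per well and pre-incubated 6 h.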
% is scaled to controls: 0 for no effect and ±100 for the full control effect.

Compound	activation
CC(C)(N)C#N	0.963%
CO/N=C(\C(=O)N[C@@H]1C(=O)N2C(C(=O)O)=C(CSc3nc(=O)c(O)nn3C)CS[C@H]12)c1csc(N)n1	3.48% [at 42.5 µM]
O=S(=O)(O)c1cccc2ccccc12	0.76%
COc1ccc2cc1Oc1cc3c(cc1OC)CC[N+](C)(C)[C@H]3Cc1ccc(cc1)Oc1c(OC)c(OC)cc3c1[C@@H](C2)[N+](C)(C)CC3	-1.15% [at 42.5 µM]
CCCC(C)C(=O)OCC (stereo unspecified)	0.256%
CC(=O)OCC(=O)[C@@]1(O)[C@H](C)C[C@H]2[C@@H]3CCC4=CC(=O)C=C[C@]4(C)[C@@]3(F)[C@@H](O)C[C@@]21C	2.8% [at 42.5 µM]
O=C(CO)[C@@H](O)[C@H](O)[C@@H](O)CO	2.38% [at 42.5 µM]
Cc1ccc(C(=O)Nc2ccc(S(=O)(=O)O)c3cc(S(=O)(=O)O)cc(S(=O)(=O)O)c23)cc1NC(=O)c1cccc(NC(=O)Nc2cccc(C(=O)Nc3cc(C(=O)Nc4ccc(S(=O)(=O)O)c5cc(S(=O)(=O)O)cc(S(=O)(=O)O)c45)ccc3C)c2)c1	0.0811% [at 42.5 µM]
CC(=O)c1ccccc1[N+](=O)[O-]	-0.292%
CC(C)(C)c1ccc(-c2ccc(C(C)(C)C)cc2)cc1	3.7%
c1ccc2sc(SN3CCOCC3)nc2c1	9.39% [at 42.5 µM]
C[N+](C)(CCOc1ccccc1)Cc1cccs1	-1.82% [at 42.5 µM]
OCCCCCO	0.547%

Target: Thyrotropin receptor (Homo sapiens) (UniProt P16473)
Test: qHTS assay to identify small molecule agonists of the thyroid stimulating hormone receptor (TSHR) signaling pathway (AID 1224843); also: nearly all actives have a fitted effect of over 45% in size
Details: TSHR-HEK293 cells, cAMP HTRF, agonist mode, 30 min; series mostly up to 92.4 µM; activation: at the top concentration
Method in brief: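 Screening of the Tox21 10K collection used HEK293 cells engineered with TSHR at 800 cells per well. After a 30-min room-temperature compound exposure, HTRF cAMP reagents were added and fluorescence recorded 1 h later.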

Thyrotropin receptor (Homo sapiens), sequence (P16473 whole entry, looked up): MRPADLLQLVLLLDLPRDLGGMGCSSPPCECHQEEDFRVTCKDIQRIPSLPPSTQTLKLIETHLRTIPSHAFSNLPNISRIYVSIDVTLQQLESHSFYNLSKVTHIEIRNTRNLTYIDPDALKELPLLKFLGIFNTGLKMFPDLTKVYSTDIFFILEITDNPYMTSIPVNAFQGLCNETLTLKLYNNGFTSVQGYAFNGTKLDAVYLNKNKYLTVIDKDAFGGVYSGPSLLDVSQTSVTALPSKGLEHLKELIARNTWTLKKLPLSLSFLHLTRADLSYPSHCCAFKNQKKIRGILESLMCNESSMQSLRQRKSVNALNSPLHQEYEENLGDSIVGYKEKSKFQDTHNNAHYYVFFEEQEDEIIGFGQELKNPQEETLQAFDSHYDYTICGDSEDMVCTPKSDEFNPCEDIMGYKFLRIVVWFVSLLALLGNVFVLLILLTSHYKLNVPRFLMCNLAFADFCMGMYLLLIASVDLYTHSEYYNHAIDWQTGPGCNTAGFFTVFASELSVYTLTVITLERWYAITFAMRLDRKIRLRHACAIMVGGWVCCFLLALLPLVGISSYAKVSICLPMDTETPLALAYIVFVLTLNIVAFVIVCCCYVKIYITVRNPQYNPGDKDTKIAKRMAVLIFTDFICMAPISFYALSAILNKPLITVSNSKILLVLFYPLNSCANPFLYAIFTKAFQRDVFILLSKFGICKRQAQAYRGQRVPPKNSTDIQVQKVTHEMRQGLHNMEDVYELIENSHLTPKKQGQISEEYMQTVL

Compound	activation
COC(=O)Nc1ccc(Cl)c(Cl)c1	-3.54%
NC(=O)N1c2ccccc2CC(=O)c2ccccc21	-7.36% [at 42.5 µM]
O=C(O)c1cn(C2CC2)c2cc(N3CCNCC3)c(F)cc2c1=O	2.65% [at 42.5 µM]
CO/N=C(\C(=O)N[C@@H]1C(=O)N2C(C(=O)O)=C(CSc3nc(=O)c(O)nn3C)CS[C@H]12)c1csc(N)n1	-8.48% [at 42.5 µM]
CC1=NN(c2cc(S(=O)(=O)O)ccc2Cl)C(=O)C1N=Nc1ccccc1 (stereo unspecified)	-0.471%
COc1ccc2cc1Oc1cc3c(cc1OC)CC[N+](C)(C)[C@H]3Cc1ccc(cc1)Oc1c(OC)c(OC)cc3c1[C@@H](C2)[N+](C)(C)CC3	11.8% [at 42.5 µM]
CCCC(C)C(=O)OCC (stereo unspecified)	-0.252%
O=C(CO)[C@@H](O)[C@H](O)[C@@H](O)CO	1.01% [at 42.5 µM]
NC(N)=NCCN1CCCCCCC1	-0.603% [at 0.349 µM]
Cc1ccc(C(=O)Nc2ccc(S(=O)(=O)O)c3cc(S(=O)(=O)O)cc(S(=O)(=O)O)c23)cc1NC(=O)c1cccc(NC(=O)Nc2cccc(C(=O)Nc3cc(C(=O)Nc4ccc(S(=O)(=O)O)c5cc(S(=O)(=O)O)cc(S(=O)(=O)O)c45)ccc3C)c2)c1	-5.38% [at 42.5 µM]
CC(=O)c1ccccc1[N+](=O)[O-]	1.63%
CC(C)(C)c1ccc(-c2ccc(C(C)(C)C)cc2)cc1	-2.7%
c1ccc2sc(SN3CCOCC3)nc2c1	-0.552% [at 42.5 µM]
CCN[C@H]1C[C@H](C)S(=O)(=O)c2sc(S(N)(=O)=O)cc21	4.54% [at 42.5 µM]
CCOC(=O)C(=O)CCCCCCl	-1.26% [at 42.5 µM]
C[C@H]1[C@H](NC(=O)/C(=N/OC(C)(C)C(=O)O)c2csc(N)n2)C(=O)N1S(=O)(=O)O (stereo in doubt)	-0.759% [at 42.5 µM]
Cc1c(N)c(=O)n(-c2ccccc2)n1C	-0.735% [at 42.5 µM]
Nc1ccncc1N	0.96% [at 42.5 µM]
C[N+](C)(CCOc1ccccc1)Cc1cccs1	0.296% [at 42.5 µM]
OCCCCCO	-6.75%

Test system: not listed separately
Test: qHTS assay to identify small molecule agonists of the hypoxia (HIF-1) signaling pathway - cell viability counter screen (AID 1224844); also: nearly all actives have a fitted effect of over 50% in size
Details: HRE-bla ME-180 viability, CellTiter-Glo luminescence, 17 h; series mostly up to 76.8 µM; activity change, negative = cytotoxicity: at the top concentration
Method in brief: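 Cells (HRE-bla ME-180, 2,000 per well) sat 5 hrs at 37C, got compound for 17 hrs, were read for CCF4-AM FRET, and were finally lysed with CellTiter-Glo for a 30 min room-temperature luminescence read.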

Compound	activity change, negative = cytotoxicity
CC(=O)c1ccc2ccccc2c1	-4.7%
CCCCc1nc(Cl)c(CO)n1Cc1ccc(-c2ccccc2-c2nn[nH]n2)cc1	2.69% [at 35.3 µM]
NO	-2.07%
COC(=O)Nc1ccc(Cl)c(Cl)c1	14.8%
NC(=O)N1c2ccccc2CC(=O)c2ccccc21	7.59% [at 35.3 µM]
CC1=CC(=O)[C@H]2C[C@@H]1C2(C)C	10.6%
CC(C)(N)C#N	-0.615%
O=C(O)c1cn(C2CC2)c2cc(N3CCNCC3)c(F)cc2c1=O	6.28% [at 35.3 µM]
CO/N=C(\C(=O)N[C@@H]1C(=O)N2C(C(=O)O)=C(CSc3nc(=O)c(O)nn3C)CS[C@H]12)c1csc(N)n1	6.7% [at 35.3 µM]
O=S(=O)(O)c1cccc2ccccc12	9.38%
CC1=NN(c2cc(S(=O)(=O)O)ccc2Cl)C(=O)C1N=Nc1ccccc1 (stereo unspecified)	0.651%
COc1ccc2cc1Oc1cc3c(cc1OC)CC[N+](C)(C)[C@H]3Cc1ccc(cc1)Oc1c(OC)c(OC)cc3c1[C@@H](C2)[N+](C)(C)CC3	7.02% [at 35.3 µM]
CCCC(C)C(=O)OCC (stereo unspecified)	-1.77%
COc1c(N2CCNC(C)C2)c(F)cc2c(=O)c(C(=O)O)cn(C3CC3)c12 (stereo unspecified)	11.5% [at 35.3 µM]
CC(=O)OCC(=O)[C@@]1(O)[C@H](C)C[C@H]2[C@@H]3CCC4=CC(=O)C=C[C@]4(C)[C@@]3(F)[C@@H](O)C[C@@]21C	-16.7% [at 35.3 µM]
Nc1ccccn1	-11.2%
O=C(CO)[C@@H](O)[C@H](O)[C@@H](O)CO	0.951% [at 35.3 µM]
CCC(C)(CN(C)C)OC(=O)c1ccccc1 (stereo unspecified)	11.4% [at 35.3 µM]
NC(N)=NCCN1CCCCCCC1	-1.67% [at 0.29 µM]

Compound	activity change, negative = cytotoxicity
O=C(O)CNC(=O)c1ccc(CO)o1	-6.2%
Cc1ccc(C(=O)Nc2ccc(S(=O)(=O)O)c3cc(S(=O)(=O)O)cc(S(=O)(=O)O)c23)cc1NC(=O)c1cccc(NC(=O)Nc2cccc(C(=O)Nc3cc(C(=O)Nc4ccc(S(=O)(=O)O)c5cc(S(=O)(=O)O)cc(S(=O)(=O)O)c45)ccc3C)c2)c1	-1.03% [at 35.3 µM]
CCCCS(=O)(=O)N[C@@H](Cc1ccc(OCCCCC2CCNCC2)cc1)C(=O)O	-5.76% [at 35.3 µM]
COc1ccnc(CS(=O)c2nc3cc(OC(F)F)ccc3[nH]2)c1OC (stereo unspecified)	8.4%
NC(CCC(=O)O)C(=O)O (stereo unspecified)	-0.901%
CC1(C)[C@@H]2CC[C@@]1(C)[C@H](O)C2	2.78%
CC(=O)c1ccccc1[N+](=O)[O-]	5.78%
CC(C)(C)c1ccc(-c2ccc(C(C)(C)C)cc2)cc1	-0.67%
c1ccc2sc(SN3CCOCC3)nc2c1	-6.02% [at 35.3 µM]
CCOC(=O)COc1cc(-n2ncc(C(F)(F)F)c(C)c2=O)c(F)cc1Cl	-2.24%
CCN[C@H]1C[C@H](C)S(=O)(=O)c2sc(S(N)(=O)=O)cc21	-0.172% [at 35.3 µM]
COc1cc(-c2ccc(=O)[nH]n2)ccc1OC(F)F	-2.58% [at 35.3 µM]
CCOC(=O)C(=O)CCCCCCl	-3.33% [at 35.3 µM]
CCN1CCOCC1	0.408%
C[C@H]1[C@H](NC(=O)/C(=N/OC(C)(C)C(=O)O)c2csc(N)n2)C(=O)N1S(=O)(=O)O (stereo in doubt)	-0.573% [at 35.3 µM]
Cc1c(N)c(=O)n(-c2ccccc2)n1C	0.276% [at 35.3 µM]
Nc1ccncc1N	21.1% [at 35.3 µM]
C[N+](C)(CCOc1ccccc1)Cc1cccs1	-5.24% [at 35.3 µM]
OCCCCCO	0.132%
